Measurements reported in PubChem BioAssay (NCATS).
Values without a mark were called inactive. Calls follow the shape of the dose curve; as a rule, active = well fitted curve in the direction sought with a large enough effect; inconclusive = small, poorly fitted or top-dose-only effect, or another doubt; inactive = no such curve, though single readings can be large or run the other way.

These compounds were tested against Hexokinase-4 (Homo sapiens) + Glucokinase regulatory protein (Homo sapiens) (UniProt P35557+Q14397) (assay: qHTS assay for inhibitors of recombinant human GCK-GKRP interaction: ADP-Glo assay (AID 743206)). Settings: ADP-Glo luminescence, 60 min; series mostly up to 76.9 µM; activity, positive = activation: at the top concentration.
Description: Glucokinase (GCK) is a glucose sensor in hepatocytes and pancreatic beta-cells. Hepatic GCK is regulated by glucokinase regulatory protein (GKRP), which is predominantly localized to the liver. GKRP binds to GCK inhibiting its activity in the fasting state while in the presence of glucose the GKRP is displaced. There is an additional layer of regulation by fructose 1-phosphate and fructose 6-phosphate, which inhibit and enhance the GCK-GKRP interaction, respectively. GCK plays a role in glucose homeostasis and there is an interest in the development of strategies to activate GCK to lower blood glucose levels in type 2 diabetes. To date the majority of effort has focused on direct activation of GCK and the assays developed herein look to activate GCK by inhibiting its binding to GKRP. A compound that inhibits the interaction of GCK with GKRP could be important for the treatment of diabetes and can also be used as a tool compound to further elucidate GCK-GKRP biology. To that end, we have developed a sensitive HTS biochemical assay where in GCK activity is coupled to luciferase to interrogate the GCK-GKRP interaction. This assay was screened against a small compound library to look for modulators of activity.
2 uL of 15 nM GST-GCK and 15 nM FLAG-GKRP proteins with 2 uM S6P (columns 1-2, 4-48; Millipore, Billerica, MA) are dispensed into Greiner, white solid-bottom 1536-well assay plates; columns 3 receive buffer without GCK as a control for maximum inhibition. Compounds (23 nL) are then transferred via Kalypsys pin tool equipped with 1536-pin array (10 nL slotted pins, V&P Scientific, San Diego, CA). The library compounds are in columns 5-48 and columns 1-4 serve as controls with DMSO in columns 1 and 3 and 26 mM 1:1.5 fold serial of gluckokinase activator (GKA-EMD) in column 2 and 26 mM of the glucokinase activator (GKA-EMD) in column 4. Following addition of compound, 1 uL of ATP […] is added, and the plate is incubated for 60 minutes at room temperature. The amount of ADP is then quantified by the ADP-Glo Kit (Promega, Madison, WI). First, 2 uL of the first kit reagent is added, and the reaction is incubated for 45 minutes; then, 4 uL of the second kit reagent are added and the reaction is incubated for 30 minutes at which time the luminescence is read on a Viewlux plate reader (Perkin-Elmer, Waltham, MA). The final concentration of reagents in the reaction are 0.4 mM ATP, 25 mM Hepes pH 7.6, 25 mM KCl, 2 mM MgCl2, 1 mM DTT, 0.025% BSA, 0.01% Tween 20, 5 mM glucose. Data are normalized to DMSO-treated control columns with (maximum signal) and without (minimum signal) enzyme.

Chain of Hexokinase-4 (Homo sapiens) + Glucokinase regulatory protein (Homo sapiens) (P35557 whole entry, looked up): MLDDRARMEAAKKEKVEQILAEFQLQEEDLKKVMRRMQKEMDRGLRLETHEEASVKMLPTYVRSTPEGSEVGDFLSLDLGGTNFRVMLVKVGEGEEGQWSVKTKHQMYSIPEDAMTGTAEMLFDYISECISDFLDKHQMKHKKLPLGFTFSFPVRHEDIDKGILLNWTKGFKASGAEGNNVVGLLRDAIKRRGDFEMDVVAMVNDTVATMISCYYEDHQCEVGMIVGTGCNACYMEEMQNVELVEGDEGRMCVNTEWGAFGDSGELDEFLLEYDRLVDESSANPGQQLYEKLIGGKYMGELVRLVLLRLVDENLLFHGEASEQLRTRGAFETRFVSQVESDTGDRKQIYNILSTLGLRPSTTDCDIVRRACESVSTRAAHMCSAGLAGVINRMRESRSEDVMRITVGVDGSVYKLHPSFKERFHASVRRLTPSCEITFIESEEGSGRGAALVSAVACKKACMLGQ
Chain of Hexokinase-4 (Homo sapiens) + Glucokinase regulatory protein (Homo sapiens) (Q14397 whole entry, looked up): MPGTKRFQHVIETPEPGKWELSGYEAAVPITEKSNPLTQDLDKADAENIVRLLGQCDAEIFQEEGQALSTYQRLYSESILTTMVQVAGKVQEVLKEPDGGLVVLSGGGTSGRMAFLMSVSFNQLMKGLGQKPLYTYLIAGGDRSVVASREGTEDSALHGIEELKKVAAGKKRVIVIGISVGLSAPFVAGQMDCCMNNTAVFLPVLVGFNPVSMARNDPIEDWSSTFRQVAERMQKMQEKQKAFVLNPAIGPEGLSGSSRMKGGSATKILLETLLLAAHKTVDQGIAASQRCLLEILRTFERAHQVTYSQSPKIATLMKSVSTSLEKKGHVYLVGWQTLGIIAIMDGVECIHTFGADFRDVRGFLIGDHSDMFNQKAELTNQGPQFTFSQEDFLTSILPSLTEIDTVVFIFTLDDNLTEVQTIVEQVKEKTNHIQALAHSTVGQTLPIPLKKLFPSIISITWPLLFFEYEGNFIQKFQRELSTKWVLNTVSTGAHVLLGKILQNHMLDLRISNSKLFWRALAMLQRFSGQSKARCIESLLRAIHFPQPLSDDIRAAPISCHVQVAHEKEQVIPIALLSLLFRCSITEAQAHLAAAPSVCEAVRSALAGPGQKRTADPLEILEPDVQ

SMILES	activity, positive = activation
CCCCCC(O)c1cccc(OCc2ccc3ccccc3n2)c1 (stereo not given)	0.534%
OCC1O[C@H](O)C(Cl)C(O)C1O (stereo not given in full)	4.7%
CSc1nc(N)c2ncn([C@@H]3O[C@H](COP(=O)(O)OP(=O)(O)OP(=O)(O)O)[C@@H](O)[C@H]3O)c2n1	-0.253%
CCNC(=O)[C@H]1O[C@@H](n2cnc3c(N)nc(NCCc4ccc(CCC(=O)O)cc4)nc32)[C@H](O)[C@@H]1O	1.83%
Cn1cc(C2=C(c3ccc(Cl)cc3Cl)C(=O)NC2=O)c2ccccc21	-1.3%
Cc1cc2c(cc1Cl)N(C(=O)Nc1ccc(Oc3cccnc3C)nc1)CC2	0.51%
Brc1c(Br)c(Br)c2n[nH]nc2c1Br	-13.2%
Oc1cc2c(cc1O)CN(C(=S)NCCc1ccc(Cl)cc1)CCC2	2.59%
Nc1nc(Cl)nc2c1ncn2[C@@H]1O[C@H](COP(=O)(O)OP(=O)(O)OP(=O)(O)O)[C@@H](O)[C@H]1O	4.96%
CCCCN1CCC(n2c(=O)[nH]c3ccccc32)CC1	0.0346%
N#C/C(=C\c1ccc(O)c(O)c1)C(=O)NCCCc1ccccc1	-0.566%
COc1ccc2c(c1)CCC1C2CC[C@@]2(C)C1CC[C@@H]2NCCCCCCN1C(=O)CCC1=O (stereo not given in full)	1.01%
C[C@@H](NC(=O)/C(C#N)=C/c1ccc(O)c(O)c1)c1ccccc1	-2.29%
CC(=O)N[C@H](C(=O)O)C(C)(C)SN=O	1.36%
CCN(CC)c1ncnc2c1ncn2[C@@H]1O[C@H](COP(=O)(O)OP(=O)(O)C(Br)(Br)P(=O)(O)O)[C@@H](O)[C@H]1O	-2.4%
N.N.O=C(O)C1(C(=O)O)CCC1.[Pt]	-2.88%
O=C(O)c1cc(=O)c2ccccc2[nH]1	-0.457%
CCCN(CC1CC1)c1nc(C)nc(Nc2c(Cl)cc(Cl)cc2Cl)c1Cl	4.82%
NCCSSCCN	0.448%
S=C(S)OC1CC2CC1C1CCCC21 (stereo not given)	0.843%

SMILES	activity, positive = activation
COc1cc(SC)ccc1C(=O)N1CCC(Cc2ccccc2)CC1	-2.55%
CC(=O)SCC[N+](C)(C)C	0.993%
Cc1ccc(O)c(N=Nc2ccccc2)n1	-23%
CC(C)ON([C@@H](C(=O)NO)C(C)C)S(=O)(=O)c1ccc(-c2ccccc2)cc1	0.0888%
Nc1nc(SCc2ccc([N+](=O)[O-])cc2)c2ncn([C@@H]3O[C@H](CO)[C@@H](O)[C@H]3O)c2n1	1.68%
C#C[C@]1(O)CC[C@H]2[C@@H]3CCC4=Cc5oncc5CC4(C)[C@H]3CCC21C (stereo not given in full)	2.25%
Cc1cc(NC2CCCCC2)nc(-n2nc(C)cc2C)n1	0.304%
O=C(c1ccc(Cl)cc1)N1CCN(c2ccc([N+](=O)[O-])c3ncccc23)CC1	-1.47%
CN1CCc2ccccc2Cc2[nH]c3ccccc3c2CC1	0.596%
Clc1ccc(N2CCN(Cc3c[nH]c4ncccc34)CC2)cc1	-3.02%
COc1ccccc1N1CCN(CCCCNS(=O)(=O)c2cccc3c(N(C)C)cccc23)CC1	2.33%
O=P(O)(O)C(Cl)(Cl)P(=O)(O)O	0.162%
Cc1nc2sccn2c(=O)c1CCN1CCC(=C(c2ccccc2)c2ccc(F)cc2)CC1	5.07%
O=[N+]([O-])c1ccc(CSc2ncnc3c2ncn3[C@@H]2O[C@H](CO)[C@@H](O)[C@H]2O)cc1	1.05%
O=C(O)/C=C/C(O)c1ccc(Cl)cc1 (stereo not given)	-0.426%
C[N+](C)(CCCCCC[N+](C)(C)CCCN1C(=O)c2cccc3cccc(c23)C1=O)CCCN1C(=O)c2cccc3cccc(c23)C1=O	-1.45%
CC12C(=O)OC(=O)C1(C)C1CCC2O1 (stereo not given)	3.82%
COc1cccc(C(=O)NCCN2CCN(c3ccc(Cl)cc3)CC2)c1	2.47%
C#CCN1C(C)=C(C(=O)OC)C(c2cccc([N+](=O)[O-])c2)C(C(=O)OCC)=C1C (stereo not given)	1.06%
O=C1NC(=O)/C(=C/c2ccc(-c3ccc(F)cc3O)o2)S1	-2.38%
